Source: PubChem
Hits are enriched below; roughly 21% of the tested compounds scored in any of these assays.
CHX counter: affects cycloheximide protein synthesis inhibition readout, counter-screen | cell reporter, cycloheximide protein synthesis inhibition counterscreen | max response, % | 300,000 compounds, 12% hits | AID 2314; in the data active = max response mostly above about 13%, no sharp cut-off; inactive = mostly below about 14%; also: read at 38.3 µM for the half of the compounds with a filed dose; 0% is about no effect
Shiga inhibitor: inhibitors of Shiga toxin in Vero cells; inhibition, % at 38.7 µM; 290,000 compounds, 9.2% hits; Vero cells, Shiga toxin protein synthesis inhibition reporter; in the data active = inhibition mostly above about 28%, no sharp cut-off; inactive = mostly below about 43%; also: 0% is about no effect
Pf growth 96h: P. falciparum growth inhibition at 96 hours; P. falciparum luciferase reporter growth, 96 h; Potency, µM (highest dose often 28.7 µM), for inactives: top-dose activity change, negative = inhibition, actives largely listed as inhibitors; 320,000 compounds, 6.9% hits; also: potency is read from the fitted curve at half-maximal effect; % is scaled to controls: 0 for no effect and ±100 for the full control effect
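P. falciparum expressing integrated firefly luciferase, in erythrocytes at 2% hematocrit, 0.05% parasitemia, incubated with compounds 96 h at 37 C, 5% CO2. Growth inhibition read as loss of luminescence; two-generation exposure targets delayed-death apicoplast inhibitors.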
Pf growth 48h: inhibits P. falciparum growth in the first generation, 48 h; Potency, µM (series often up to 28.7 µM), for inactives: at the highest dose activity change, negative = inhibition, actives largely listed as inhibitors; 310,000 compounds, 5.9% hits; P. falciparum luciferase growth in erythrocytes, 48 h; also: potency is read from the fitted curve at half-maximal effect; % is scaled to controls: 0 for no effect and ±100 for the full control effect
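In quantitative HTS format, infected erythrocytes bearing luciferase-reporter parasites were treated for a single generation at 37 C. Luminescence after adding detection reagent served as the growth measure.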
Active calls of the source: *; ? = inconclusive; nt = not tested or not shown; [ ] = another dose, or the depositor's remark. Unless noted, calls follow the shape of the dose curve; as a rule, active = well fitted inhibition curve with a large enough effect; inconclusive = small, poorly fitted or top-dose-only effect, or another doubt; inactive = no such curve, though single readings can be large or run the other way.

SMILES	CHX counter	Shiga inhibitor	Pf growth 96h	Pf growth 48h
Oc1c(C(c2ccccn2)N2CCC(Cc3ccccc3)CC2)cc(Cl)c2cccnc12 (stereo unspecified)	13	48	0%	2.9µM*
COc1ccc(N(C(=O)c2ccco2)C(C(=O)NC2CCCC2)c2ccc(N(C)C)cc2)cc1 (stereo unspecified)	1	-16	nt	nt
COc1cc(NC(=O)COc2ccc(C)c(C)c2)ccc1NC(=O)c1ccco1	-2	13	29%	7.4µM*
CCc1ccccc1Nc1ccc(C(=O)O)cc1N	37*	69*	-4%	147%
COc1ccc(C2CC2/C(C)=N/OC(=O)c2ccc(F)cc2)cc1 (stereo unspecified)	9	39	?	42%
COc1ccc2oc(=O)c(C(=O)NCc3ccccc3)cc2c1	-4	-2	?	-1%
CC(C)c1nc(C#N)c(NN)o1	49*	116*	18%	28%
O=C(CC(=O)c1cccc([N+](=O)[O-])c1)Nc1ccccc1Cl	8	15	?	11%
CC(Sc1nc2ncc(Cl)cc2[nH]1)C(=O)Nc1ccc(C(N)=O)cc1 (stereo unspecified)	nt	nt	-25%	?
CN(C)c1ccc(C(=O)/C=C/c2ccccc2)cc1	44*	105*	354%	367%
O=C(O)[C@H](CC(=O)N1C[C@H]2CCCC[C@H]2C1)Cc1ccccc1	nt	nt	6%	-11%
CCOC(=O)Cc1csc(NC(=O)c2cc(OC)cc(OC)c2)n1	6	14	-28%	-8%
Cc1ccc([N+](=O)[O-])cc1-c1[nH]c(-c2ccc(O)c(O)c2)nc1-c1ccccc1	-4	1	20%	nt
C=CCn1c(=O)c(C(=O)Nc2ccccc2S(N)(=O)=O)c(O)c2ccccc21	31*	73*	60%	73%
CC(C)[C@H](N)C(=O)N[C@@H](CCC(N)=O)C(=O)NCC(=O)N[C@@H](CCC(=O)O)C(=O)N[C@@H](CCC(=O)O)C(=O)N[C@@H](CO)C(=O)N[C@@H](CC(N)=O)C(=O)N[C@@H](CC(=O)O)C(=O)N[C@@H](CCCCN)C(=O)O	0	-16	nt	nt
O=[N+]([O-])c1ccc(SCCc2ccncc2)cc1	8	6	15%	13%
CCCN(CCC)c1cc(Cl)nc(N)n1	-6	-3	4%	-3%
CCOc1ccc(NC(=O)C(C)NS(=O)(=O)c2ccc(NC(C)=O)cc2)cc1 (stereo unspecified)	-2	-10	32%	-8%
Cc1nc2c(C(=O)NCCc3ccccc3Cl)c[nH]n2c(=O)c1Cl	-3	1	10µM*	5%
CC(C)CC(=O)c1c[nH]c(C(=O)NCc2cccnc2)c1	1	-7	?	10µM*
C=CCn1c(C)cc(C(=O)CSc2nnc(NCc3ccccc3)s2)c1C	46*	57	?	-17%
Cc1ccc(S(=O)(=O)NCc2ccccc2)cc1C(=O)N(C)CC(=O)Nc1c(Cl)cccc1Cl	nt	nt	-3%	-12%
CCOc1ccc(CC(=NCCc2ccccc2)C2=C(O)CC(C)(C)CC2=O)cc1OCC	-3	-7	?	?
Cc1ccn(-c2ccc([N+](=O)[O-])cc2)n1	12*	42*	?	29%
COc1ccc(C(=O)NNC(=O)CSc2nnc(COc3ccccc3)n2C)cc1	-3	-8	-11%	-26%
SMILES	CHX counter	Shiga inhibitor	Pf growth 96h	Pf growth 48h
O=C(CNC(=O)COc1ccccc1)NCCN1CCOCC1	nt	nt	10%	10%
COc1ccc(C(=O)NCCc2ccc(C)cc2)cc1OC1CCN(C(C)=O)CC1	9	-9	17%	-7%
COc1cc(/C=C2\NC(=S)NC2=O)ccc1OCc1cccc(C(=O)O)c1	79*	102*	35%	136%
Clc1ccc(-c2ccc(/C=N/Nc3cc(N4CCOCC4)nc(N4CCOCC4)n3)o2)cc1	-2	-2	-2%	9.3µM*
Cc1ccc(-n2c(=O)[nH]c3cc(C(=O)NC4CCN(Cc5ccccc5)CC4)ccc3c2=O)cc1	-3	-3	-33%	?
Cn1c(=O)n(CCc2ccccc2)c(=O)c2c1nc1n2CCCN1CCc1ccccc1	-2	1	nt	9.3µM*
Cc1ccccc1N(C(=O)CNC(=O)c1ccco1)C(C(=O)NC1CCCCC1)c1cccnc1 (stereo unspecified)	-2	3	0%	-9%
CC1CCN(S(=O)(=O)c2ccc(C(=O)N3CCOCC3)cc2)CC1	-2	-9	?	-27%
O=C(NCCc1ccccc1)C(=O)NCC1CCNCC1	-3	29	-24%	10%
COc1ccccc1C(=O)N(C)c1nnc(-c2ccccc2)s1	37*	66*	?	0%
CCN(C(=O)CSc1nc2ccccc2o1)c1c(N)n(Cc2ccccc2)c(=O)[nH]c1=O	nt	nt	-16%	-9%
CCN1CCN(c2ccc(N)cc2C)CC1	1	-6	?	?
O=C(Nc1ccnn1C1CCN(C2CCCC2)CC1)c1ccccc1	-2	5	11%	19%
CCCN(Cc1nnc(-c2ccccc2Cl)o1)C(=O)c1cccc(S(=O)(=O)N2CCOCC2)c1	7	6	?	?
COc1ccc(N2CCC(CNC(=O)Nc3ccc(Cl)cc3)C2)cc1 (stereo unspecified)	14*	23	-23%	-19%
S=C(NCCc1ccc(Cl)cc1)NC1CCCCC1	56*	103*	?	-14%
OCCC1CN(Cc2cccc3nonc23)CCN1C1CCCCC1 (stereo unspecified)	-2	7	15µM*	-2%
Cc1cccn2cc(-c3ccc4c(c3)NC(=O)CO4)nc12	31*	61*	92%	83%
CCC1=NC(c2ccccc2OC)N(O)C1(C)C (stereo unspecified)	-3	-10	9%	10%
COc1cccc(CNC(=O)C2CSC3(C)CCC(=O)N23)c1 (stereo unspecified)	nt	nt	5%	?
CCOC(=O)CCNC(=O)N1CCCC(CNS(=O)(=O)c2cccs2)C1 (stereo unspecified)	7	-8	-12%	18%
O=C(CCCN1C(=O)c2ccccc2C1=O)NCCc1ccc(OC(F)F)cc1	-1	-14	12%	23%
Cc1oc2c(C)c3oc(=O)c(CCC(=O)NCCCn4ccnc4)c(C)c3cc2c1C	-4	6	?	13µM*
O=C1NC(=O)C2(Cc3ccccc3N3CCCC32)C(=O)N1c1cccc(Cl)c1 (stereo unspecified)	0	-6	2.3µM*	-17%
CC(C)(C)c1cc(C=C(C#N)C#N)cc(C(C)(C)C)c1O	nt	nt	1.5µM*	2.6µM*
SMILES	CHX counter	Shiga inhibitor	Pf growth 96h	Pf growth 48h
CC(C)C[C@H](NC(=O)c1nc[nH]c1C(=O)NCC(=O)OCc1ccccc1)C(=O)OCc1ccccc1	-1	15	?	4.7µM*
CCn1c2ccccc2c2cc(NC(=O)COC(=O)c3cc(S(N)(=O)=O)c(Cl)cc3Cl)ccc21	-2	-9	26%	29%
O=C(O)c1ccc(/C=N/N2CCN(c3ccccc3)CC2)cc1	34*	88*	207%	31%
COc1ccc(Cl)cc1NC(=O)C(C)N1CCN(c2ccccn2)CC1 (stereo unspecified)	-3	-6	0%	0%
COc1cccc(N(C(=O)CNC(=O)c2ccco2)C(C(=O)NC2CCCCC2)c2ccncc2)c1 (stereo unspecified)	0	-2	9.3µM*	-5%
O=C(CSc1nc(-c2ccccc2Cl)ns1)Nc1ccc2c(c1)OCO2	15*	23	?	1.2µM*
COc1ccc(CNCCc2cccc(F)c2)c2ccccc12	6	-19	13µM*	?
CC(C)(C)Nc1nc(NC(C)(C)C)nc(-n2ccnc2)n1	-1	-11	?	1.3µM*
Cc1ccc(NC(=O)CCN2CCC(C(N)=O)CC2)cc1	-3	nt	-17%	16%
